Reference: PubChem BioAssay (NCI)
Values joined by “and” are separate entries in the source; they are usually repeats but may differ in a detail not shown here. Identical values can stand only once. This is part of a sample that, as a whole, favours compounds with a hit. Of some 83,000 tested, about 20% had one in any assay.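 For each line, cells grew in 96-well plates with the test compound present at a single concentration for 48 hours.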 Values without a mark were called inactive. Active and inactive are the calls of the source. The calls were made as follows: active = growth percent below 10; inactive = the rest.

system: MDA-MB-468 breast; assay: NCI-60 one-dose screen, 48 h (100 = growth as untreated, 0 = no growth, -100 = all killed); conditions: 10 µM unless noted

| SMILES | growth |
| --- | --- |
| CCN(CC)CCCC(C)Nc1ccc2ccc(Cl)cc2n1 (stereo not given) | 77.8% |
| COc1cc(NC(=O)Nc2cccc(-c3cc(=O)c4c(OC)c(OC)c(OC)cc4o3)c2)cc(OC)c1OC | 40.4% |
| CCNCCNc1cc(-c2ccc(Cl)c(Cl)c2)c(C#N)c2nc3ccccc3n12 | -80.9% (active) |
| Cc1ccc(N(CC2=NCCN2)c2cccc(O)c2)cc1 | 93.3% |
| C/C(=N\Nc1cc(C)c2ccccc2n1)c1ccccn1 | -63.2% (active) |
| Nc1ccc2c(c1)Cc1cc(N)c(Br)cc1-2 | 81.9% |
| CCOC(=O)/C(C#N)=C(/CC)OCC | 113% |
| Clc1ccc(-c2nnc(Cn3ccnc3)o2)cc1 | 104% |
| O=C(Nc1ccc(Oc2ccc(NC(=O)Nc3ccc([N+](=O)[O-])cc3)cc2)cc1)Nc1ccc([N+](=O)[O-])cc1 | -3.83% (active) |
| N#CC1c2ccccc2C=CN1C(=O)N(c1ccccc1)c1ccccc1 (stereo not given) | 5.11% (active) |
| O=C(Nc1ccc(N2CCNCC2)cn1)c1[nH]ncc1Nc1ncnc2sc3c(c12)CCC3 | -37.9% (active) |
| C#CCOc1cccc(Nc2c(Cl)c(CCl)nc3ccc(Oc4ccccc4)cc23)c1 | 24.7% |
| Cc1ccc(/C=C/C(=O)Nc2ncc(Cc3ccc(F)cc3)s2)o1 | 34% |
| CCNc1nc2cc(Nc3ccnc4cc(Cl)ccc34)ccc2o1 | 41.2% |
| CCOC(=O)c1c(NC(=O)c2ccccc2)sc2c(O)c(CN(CC)CC)ccc12 | -2.82% (active) |
| O=[N+]([O-])c1ccc(N2CCN=N2)cc1 | 93.9% |
| CC1CC2Oc3ccc(Cl)cc3C(=O)N2O1 (stereo not given) | 94.5% |
| COc1ccc(OCC(=O)Nc2ccc(-c3nc4ccccc4s3)cc2C)cc1 | 7.38% (active) |
| O=Cc1ccc(O)c2ncccc12 | 27.4% |
| CCCCNCCC(O)c1cc2ccc(C(F)(F)F)cc2c2cc(C(F)(F)F)ccc12 (stereo not given) | -91% (active) |

| SMILES | growth |
| --- | --- |
| COP(=O)(OC)C(C)(C)CC(=O)CC(C#N)(C#N)C(C#N)C#N | 104% |
| CNC(=O)c1ccc(Nc2ncc(C(F)(F)F)c(NCc3nccnc3N(C)S(C)(=O)=O)n2)cc1 | -50.1% (active) |
| COC(=O)c1ccc2[nH]c(O)c(C(=Nc3ccc(N(C)C(=O)CN4CCN(C)CC4)cc3)c3ccc(CCO)cc3)c2c1 | 37.7% |
| CC(=O)c1cc2c(N)c(C(=O)Nc3cccc(Cl)c3)sc2nc1C | 45.3% |
| O=C(CCNNC(=O)c1ccncc1)NCc1ccccc1 | 75% |
| Cc1ccc(Sc2sc(-c3ccccc3)nc2[P+](c2ccccc2)(c2ccccc2)c2ccccc2)cc1 | -61.8% (active) |
| CCCc1c(CC)c(=N)c2ccccc2n1C | 58.7% |
| O=C(c1cccc(N2CCOCC2)n1)c1c[nH]c2ccccc12 | 89.5% |
| CS(=O)(=O)Nc1cc(-c2ccc3ncc(C#N)c(Nc4cccc(Cl)c4F)c3c2)cnc1Cl | -45.3% (active) |
| C=CCn1c(C)nc2cc(Nc3nc(N4CCOCC4)nc4nc[nH]c34)ccc21 | 85.1% |
| COc1cnc2c(c1)C(=O)c1c-2n(CCCN2CCOCC2)c(=O)c2cc(F)ccc12 | -50.1% (active) |
| Cc1ccc(-n2nnc(C3=NCCc4c3[nH]c3ccc(Cl)cc43)c2C)cc1 | 71.5% |
| CC1CC(C)(C)OB(OC(C)CC(C)(C)OB2OC(C)CC(C)(C)O2)O1 (stereo not given) | 105% |
| CCC(=O)Nc1nnc(Cc2ccc(OC)c(OC)c2)s1 | -2.42% (active) |
| CN1CCN(Cc2ccc(NC(=O)c3cccc(C#Cc4cnc(N)c5ncccc45)c3F)cc2C(F)(F)F)CC1 | 70.6% |
| CC(=O)O[C@H]1CC2CCC3C(CC[C@@]4(C)C3C[C@H]([N+]3(C)CCCCC3)[C@@H]4OC(C)=O)[C@@]2(C)C[C@@H]1N1CCCCC1 (stereo not given in full) | 106% |
| CC1CCC(C)(C)c2ccccc21 (stereo not given) | 99.6% |
| C=C1C(=O)O[C@H]2[C@H]1CC/C(COC(=O)CCCCCCCCC(=O)OC/C1=C/CC[C@@]3(C)O[C@H]3[C@H]3OC(=O)C(=C)[C@@H]3CC1)=C\CC[C@@]1(C)O[C@@H]21 | -32.7% (active) |
| CNC(=O)c1c(C)oc2cc(Oc3ncnc4cc(OC)c(OC)cc34)ccc12 | 106% |
| CCN(CC)C(=S)SSC(=S)N(CC)CC | 77.7% and 111% |
